PubChem BioAssay AID1159580 (chemical genetic matrix, 2015)
The whole screen tested about 5,500 compounds, of which about 2,000 (36%) were called active. Inconclusive results (about 18%) are left out. Rule as the data show it: active = normalized growth mostly below about 0.91 (no sharp cut-off); inconclusive = no clear call, values can overlap the other calls; inactive = mostly above about 0.92. The list shows a part of the results.

Test: chemical genetic growth profiling, strain panel (AID 1159580);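 also: tested at 20 µM; growth read once vehicle control cultures reached saturation at 30 °C; 1 = growth at the plate median or of vehicle wells; lower values mean less growth of the strain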
Settings: growth OD
[1] = S. cerevisiae deletion strains, locus YAL013W, strain DEP1, hits give low values
[2] = S. cerevisiae deletion strains, locus YAL040C, strain CLN3, hits give low values
[3] = S. cerevisiae deletion strains, locus YCL061C, strain MRC1 (second series), hits give low values
[4] = S. cerevisiae deletion strains, locus YDR363W, strain ESC2, hits give low values
[5] = S. cerevisiae deletion strains, locus YER002W, strain NOP16, hits give low values
[6] = S. cerevisiae deletion strains, locus YGR229C, strain SMI1, hits give low values
[7] = S. cerevisiae deletion strains, locus YMR307W, strain GAS1, hits give low values
[8] = S. cerevisiae deletion strains, locus YNL153C, strain GIM3, hits give low values
[9] = S. cerevisiae deletion strains, locus YNL175C, strain NOP13, hits give low values
[10] = S. cerevisiae deletion strains, locus YNL197C, strain WHI3, hits give low values
[11] = S. cerevisiae deletion strains, locus YNL224C, strain SQS1, hits give low values
[12] = S. cerevisiae deletion strains, locus YNL322C, strain KRE1, hits give low values
[13] = S. cerevisiae deletion strains, locus YOR083W, strain WHI5 (second series), hits give low values
[14] = S. cerevisiae deletion strains, locus YPL241C, strain CIN2, hits give low values
[15] = S. cerevisiae deletion strains, locus YGR078C, strain PAC10, hits give low values
[16] = S. cerevisiae deletion strains, locus YBR229C, strain ROT2, hits give low values
[17] = S. cerevisiae deletion strains, locus YDL101C, strain DUN1, hits give low values
[18] = S. cerevisiae deletion strains, locus YDL134C, strain PPH21, hits give low values
[19] = S. cerevisiae deletion strains, locus YDR150W, strain NUM1, hits give low values
[20] = S. cerevisiae deletion strains, locus YEL061C, strain CIN8, hits give low values
[21] = S. cerevisiae deletion strains, locus YHR030C, strain SLT2, hits give low values
[22] = S. cerevisiae deletion strains, locus YHR087W, strain rtc3, hits give low values
[23] = S. cerevisiae deletion strains, locus YJL187C, strain SWE1, hits give low values
[24] = S. cerevisiae deletion strains, locus YJR043C, strain POL32, hits give low values
[25] = S. cerevisiae deletion strains, locus YJR075W, strain HOC1, hits give low values
[26] = S. cerevisiae deletion strains, locus YLR039C, strain RIC1, hits give low values
[27] = S. cerevisiae deletion strains, locus YLR058C, strain SHM2 (second series), hits give low values
[28] = S. cerevisiae deletion strains, locus YLR085C, strain ARP6, hits give low values
[29] = S. cerevisiae deletion strains, locus YLR262C, strain YPT6, hits give low values
[30] = S. cerevisiae deletion strains, locus YML094W, strain GIM5, hits give low values
[31] = S. cerevisiae deletion strains, locus YMR219W, strain ESC1, hits give low values
[32] = S. cerevisiae deletion strains, locus YMR263W, strain SAP30, hits give low values
[33] = S. cerevisiae deletion strains, locus YNL298W, strain CLA4 (second series), hits give low values
[34] = S. cerevisiae deletion strains, locus YNR030W, strain Alg12, hits give low values
[35] = S. cerevisiae deletion strains, locus YPL055C, strain LGE1, hits give low values
[36] = S. cerevisiae deletion strains, locus YPR135W, strain CTF4, hits give low values
[37] = S. cerevisiae strains, strain wild type, hits give low values
[38] = S. cerevisiae deletion strains, locus YHR079C, strain IRE1, hits give low values
[39] = S. cerevisiae deletion strains, locus YJL095W, strain BCK1, hits give low values
[40] = S. cerevisiae deletion strains, locus YJR066W, strain TOR1, hits give low values
[41] = S. cerevisiae deletion strains, locus YLR113W, strain HOG1, hits give low values
[42] = S. cerevisiae deletion strains, locus YNL183C, strain NPR1, hits give low values
[43] = S. cerevisiae deletion strains, locus YOR231W, strain MKK1, hits give low values
[44] = S. cerevisiae deletion strains, locus YPL256C, strain CLN2, hits give low values

Measured: normalized growth

NC(Cc1cccc(-c2ccccc2CP(=O)(O)O)c1)C(=O)O (stereo unspecified)
inactive: [1] 0.998 | [2] 1 | [3] 1 | [4] 0.983 | [5] 1.02 | [6] 1.01 | [7] 0.989 | S. cerevisiae deletion strains, locus YNL128W, strain TEP1, hits give low values 0.994 | [8] 1.04 | [9] 0.998 | [10] 0.995 | [11] 1 | [12] 1 | [13] 0.989 | [14] 1

C[C@H](Cc1ccccc1)Nc1ncnc2c1ncn2[C@@H]1O[C@H](CO)[C@H](O)C1O (stereo partly specified)
inactive: [1] 0.995 | [2] 0.979 | [3] 1.01 | [4] 0.989 | [5] 0.997 | [15] 1 | [6] 1 | [7] 1 | [8] 1.22 | [9] 0.989 | [10] 0.99 | [11] 1 | [12] 0.996 | [13] 0.988

C/C(=N/O)c1sc2nc(C(F)(F)F)nn2c1C
inactive: [1] 0.954 | [16] 0.957 | [17] 1.01 | [18] 0.966 | [19] 0.975 | [20] 0.981 | [15] 0.956 | [6] 0.982 | [21] 0.89 | [22] 0.961 | [23] 0.974 | [24] 0.977 | [25] 0.997 | [26] 0.795 | [27] 0.953 | [28] 1.05 | [29] 0.86 | [30] 0.943 | [31] 0.963 | [32] 0.964 | [8] 1 | [33] 0.99 | [12] 0.962 | [34] 0.989 | [35] 0.96 | [14] 1.02 | [36] 0.851 | [37] 0.962

Cc1c(C(=O)Sc2ccc(F)cc2F)sc2nc(C(F)(F)F)nn12
active: S. cerevisiae deletion strains, locus YAR019C, strain CDC15, hits give low values 0.0973 | S. cerevisiae deletion strains, locus YBL105C, strain PKC1, hits give low values 0.0839 | S. cerevisiae deletion strains, locus YBR135W, strain CKS1, hits give low values 0.105 | S. cerevisiae deletion strains, locus YBR136W, strain MEC1, hits give low values 0.0954 | S. cerevisiae deletion strains, locus YBR160W, strain CDC28, hits give low values 0.0992 | S. cerevisiae deletion strains, locus YDL017W, strain CDC7, hits give low values 0.0838 | S. cerevisiae deletion strains, locus YDL028C, strain MPS1, hits give low values 0.38 | [17] 0.0962 | S. cerevisiae deletion strains, locus YDL108W, strain KIN28, hits give low values 0.105 | S. cerevisiae deletion strains, locus YDL132W, strain cdc53, hits give low values 0.0969 | S. cerevisiae deletion strains, locus YDL214C, strain PRR2, hits give low values 0.103 | S. cerevisiae deletion strains, locus YDR052C, strain DBF4, hits give low values 0.102 | S. cerevisiae deletion strains, locus YDR054C, strain cdc34, hits give low values 0.0939 | S. cerevisiae deletion strains, locus YDR226W, strain ADK1, hits give low values 0.105 | S. cerevisiae deletion strains, locus YDR477W, strain SNF1, hits give low values 0.107 | S. cerevisiae deletion strains, locus YER123W, strain YCK3, hits give low values 0.111 | S. cerevisiae deletion strains, locus YER133W, strain GLC7, hits give low values 0.106 | S. cerevisiae deletion strains, locus YFL009W, strain cdc4, hits give low values 0.102 | S. cerevisiae deletion strains, locus YFL029C, strain CAK1, hits give low values 0.101 | S. cerevisiae deletion strains, locus YFR003C, strain YPI1, hits give low values 0.45 | S. cerevisiae deletion strains, locus YFR019W, strain FAB1, hits give low values 0.107 | S. cerevisiae deletion strains, locus YFR028C, strain CDC14, hits give low values 0.0976 | S. cerevisiae deletion strains, locus YGR040W, strain KSS1, hits give low values 0.0958 | S. cerevisiae deletion strains, locus YGR052W, strain FMP48, hits give low values 0.106 | S. cerevisiae deletion strains, locus YGR092W, strain DBF2, hits give low values 0.116 | [21] 0.103 | [38] 0.101 | S. cerevisiae deletion strains, locus YHR082C, strain KSP1, hits give low values 0.133 | S. cerevisiae deletion strains, locus YHR205W, strain SCH9, hits give low values 0.000493 | S. cerevisiae deletion strains, locus YIL147C, strain SLN1, hits give low values 0.488 | [39] 0.0913 | S. cerevisiae deletion strains, locus YJL128C, strain PBS2, hits give low values 0.0913 | S. cerevisiae deletion strains, locus YJL157C, strain FAR1, hits give low values 0.0866 | S. cerevisiae deletion strains, locus YJR016C, strain ILV3, hits give low values 0.0901 | S. cerevisiae deletion strains, locus YJR066W, strain TOR1 (second series), hits give low values 0.0917 | [40] 0.122 | S. cerevisiae deletion strains, locus YKL048C, strain ELM1, hits give low values 0.131 | S. cerevisiae deletion strains, locus YKL067W, strain YNK1, hits give low values 0.108 | S. cerevisiae deletion strains, locus YKL101W, strain HSL1, hits give low values 0.0974 | S. cerevisiae deletion strains, locus YKL193C, strain SDS22, hits give low values 0.101 | S. cerevisiae deletion strains, locus YKL203C, strain TOR2, hits give low values 0.103 | [41] 0.145 | S. cerevisiae deletion strains, locus YLR133W, strain CKI1, hits give low values 0.0966 | S. cerevisiae deletion strains, locus YLR403W, strain SFP1, hits give low values -0.00147 | S. cerevisiae deletion strains, locus YML070W, strain DAK1, hits give low values 0.103 | S. cerevisiae deletion strains, locus YMR001C, strain CDC5, hits give low values 0.0979 | S. cerevisiae deletion strains, locus YMR205C, strain PFK2 (second series), hits give low values 0.101 | S. cerevisiae deletion strains, locus YMR277W, strain FCP1, hits give low values 0.1 | S. cerevisiae deletion strains, locus YNL006W, strain LST8, hits give low values 0.0889 | S. cerevisiae deletion strains, locus YNL020C, strain ARK1, hits give low values 0.0935 | S. cerevisiae deletion strains, locus YNL161W, strain CBK1, hits give low values 0.0956 | [42] 0.104 | S. cerevisiae deletion strains, locus YNL207W, strain RIO2, hits give low values 0.214 | S. cerevisiae deletion strains, locus YNL222W, strain SSU72, hits give low values 0.102 | S. cerevisiae deletion strains, locus YNL307C, strain MCK1 (second series), hits give low values 0.105 | S. cerevisiae deletion strains, locus YOL078W, strain AVO1, hits give low values 0.101 | S. cerevisiae deletion strains, locus YOL136C, strain PFK27, hits give low values 0.0958 | S. cerevisiae deletion strains, locus YOR061W, strain CKA2, hits give low values 0.12 | S. cerevisiae deletion strains, locus YOR119C, strain RIO1, hits give low values 0.116 | [43] 0.103 | S. cerevisiae deletion strains, locus YOR329C, strain SCD5, hits give low values 0.0884 | S. cerevisiae deletion strains, locus YPL031C, strain PHO85, hits give low values 0.0971 | S. cerevisiae deletion strains, locus YPL153C, strain RAD53, hits give low values 0.102 | S. cerevisiae deletion strains, locus YPL204W, strain HRR25, hits give low values 0.111 | S. cerevisiae deletion strains, locus YPL209C, strain IPL1, hits give low values 0.0875 | [44] 0.124 | S. cerevisiae deletion strains, locus YPR025C, strain CCL1, hits give low values 0.0998 | S. cerevisiae deletion strains, locus YPR106W, strain ISR1, hits give low values 0.109 | S. cerevisiae deletion strains, locus YPR111W, strain DBF20, hits give low values 0.169 | S. cerevisiae deletion strains, strain NNK1, hits give low values 0.105 | S. cerevisiae deletion strains, strain TSCII, hits give low values 0.104

C=CC1(C)CC(=O)C2(O)C(C)(O1)C(OC(C)=O)C(O)C1C(C)(C)CCC(O)C12C (stereo unspecified)
inactive: [2] 0.968 | [3] 0.985 | [19] 1 | [4] 0.969 | [5] 0.986 | [15] 0.996 | [25] 0.992 | [8] 1.02 | [9] 1.02 | [10] 0.994 | [11] 0.99 | [12] 0.985 | [13] 1.01 | [35] 0.994 | [14] 0.998

CSc1nc2ccccc2[nH]1
inactive: [1] 0.987 | [16] 0.996 | S. cerevisiae deletion strains, locus YCL061C, strain MRC1, hits give low values 0.992 | [17] 0.999 | [18] 0.948 | [19] 1.02 | [20] 0.936 | [15] 0.99 | [21] 1.03 | [22] 0.969 | [23] 0.973 | [24] 1 | [25] 0.956 | S. cerevisiae deletion strains, locus YKL190W, strain CNB1, hits give low values 0.984 | [26] 1.01 | [27] 0.983 | [28] 0.895 | [29] 1.01 | [30] 0.96 | [31] 0.99 | [32] 1.02 | [7] 0.89 | [8] 1.02 | [33] 0.95 | [12] 0.977 | [34] 0.923 | [35] 1.03 | [14] 0.944 | [36] 0.973 | [37] 0.981

CSc1nc2cc(Oc3cccc(Cl)c3Cl)c(Cl)cc2[nH]1
active: [21] 0.11 | [38] 0.119 | [39] 0.114 | [40] 0.0117 | [41] 0.156 | [42] 0.000876 | [43] 0.125 | [44] 0.138
